What is called AC50 is the midpoint of the concentration-response curve, whichever way the signal moves.

One test concerns SERPINA7 (gene 6906). Kind of test: CCTE_GLTED_hTBG: CCTE's human Thyroxine-binding Globulin (TBG) Inhibition Assay, Great Lakes Toxicology and Ecology Division (GLTED) Lab (AID 2284343).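 Note: active chemicals lower fluorescence versus DMSO baseline by displacing probe.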 Summed up:
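Human TBG incubated 2 h with test chemical; displacement of ANSA probe read by fluorescence, 380 nm excitation/475 nm emission. Loss of signal relative to DMSO.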

Test [1] can be described thus: CCTE_Mundy_HCI_iCellGluta_NOG_NeuriteCount: CCTE's Neurite Outgrowth Assay in iCellGluta cells for Neurite Count, Mundy Lab (AID 2284342).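 Note: chemical exposure about 48 hours starting 2 hours after plating.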
For the next test, the system named is TTR (gene 7276). Kind of test: CCTE_GLTED_hTTR_0.125uM: CCTE's human Transthyretin (hTTR) Inhibition Assay, with 0.125uM TTR, Great Lakes Toxicology and Ecology Division (GLTED) Lab (AID 2284431; active = hit-call score of the fitted dose curve at least 0.9, where 1 is the maximum; inactive = score below 0.9). In a few lines: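 Cell-free displacement of the fluorescent probe ANSA from human TTR (0.125uM) after 2 h incubation with test chemical. Fluorescence read at 380 nm excitation/475 nm emission; loss of signal fitted relative to DMSO baseline.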

Test [2] is described as follows: CCTE_Deisenroth_H295R-HTRF_384WELL_ESTRADIOL: CCTE's H295R-HTRF Assay Evaluation of Estradiol Concentration, Deisenroth Lab (AID 2284361; active = hit-call score of the fitted dose curve at least 0.9, where 1 is the maximum; inactive = score below 0.9). Conditions: actives raise or lower the signal. Summed up:
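H295R cells exposed 48 h to chemicals at 0.001 - 100 uM final (nine points, triplicate); estradiol in conditioned medium measured by HTRF immunoassay, fitted bidirectionally versus DMSO. Viability by CellTiter-Glo on same plates.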
On the technique in general: In TR-FRET formats the signal depends on donor and acceptor labels being close together.

The nature of test [3]: CCTE_Deisenroth_H295R-HTRF_384WELL_TESTOSTERONE: CCTE's H295R-HTRF Assay Evaluation of Testosterone Concentration, Deisenroth Lab (AID 2284373; active = hit-call score of the fitted dose curve at least 0.9, where 1 is the maximum; inactive = score below 0.9). Conditions: actives raise or lower the signal. In a few lines: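 H295R cells were acclimated 24 h, then exposed 48 h to nine concentrations (0.001–100 uM final) in technical triplicate, n=5. Testosterone in conditioned medium was measured by HTRF (em 620/665 nm). Fitting was bidirectional versus DMSO; CellTiter-Glo viability ran on the same plates.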

A short description of test [4]: CCTE_Deisenroth_H295R-HTRF_384WELL_CTOX: Cytotoxicity Assessment in CCTE's H295R-HTRF Assay, Deisenroth Lab (AID 2284380). In a few lines:
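H295R adrenocortical carcinoma cells plated 24 h, then exposed 48 h to nine-point series 0.001–100 uM final, triplicate, n=5. ATP measured by CellTiter-Glo 2.0 luminescence on same plates after medium collection; loss versus DMSO.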

Molecules are shown by their SMILES. Records with an inconclusive call do not appear. Activity calls are given as the source filed them. Rule for the calls, unless noted: active = hit-call score of the fitted dose curve at least 0.9, where 1 is the maximum; inconclusive = response in the unintended direction; inactive = score below 0.9.

Regarding `C#CCOS(=O)OC1CCCCC1Oc1ccc(C(C)(C)C)cc1` (configuration not stated), the AC50 in the test on SERPINA7 (gene 6906) is 25.2 µM (active).

For `COP(=S)(OC)Oc1nc(Cl)c(Cl)cc1Cl`, the AC50 in test [1] is 27.8 µM (active); with TTR (gene 7276), 0.274 µM (active).

As for `Oc1ccccc1-c1ccccc1`, the values for the AC50 with SERPINA7 (gene 6906) and in the test with TTR (gene 7276) were 28.1 µM (active) and 14.2 µM (active), respectively.

Turning to `COc1nc(NC(C)C)nc(NC(C)C)n1`, the AC50 in test [2] was 34.6 µM (active). For the same compound, the outcome in test [3] and in test [4] was inactive.

For the compound `CCCCC(CC)COC(=O)c1ccccc1C(=O)OCC(CC)CCCC` (configuration not stated), in test [1], the AC50 is 30.4 µM (active). Further, the outcome in test [2], in test [3] and in test [4] was inactive.

In the case of `C=CCC1=C(C)[C@@H](OC(=O)[C@@H]2[C@@H](C=C(C)C)C2(C)C)CC1=O`, the outcome in test [1] was inactive.

For the compound `CCOc1cc(Oc2ccc(C(F)(F)F)cc2Cl)ccc1[N+](=O)[O-]`, the AC50 is 66.4 µM (active) in test [1] and 4.86 µM (active) in the test on SERPINA7 (gene 6906).

Turning to `CO/C=C(/C(=O)OC)c1ccccc1Oc1cc(Oc2ccccc2C#N)ncn1`, in test [1], the AC50 is 21.5 µM (active).

On to `Cc1ccc(-c2c(Cl)nc(C#N)n2S(=O)(=O)N(C)C)cc1`, for which the values for the AC50 (in test [1]; in the test with SERPINA7 (gene 6906); in the test on TTR (gene 7276)) were 50 µM (active), 33.1 µM (active) and 0.0946 µM (active), respectively.

Turning to `COC(=O)N(OC)c1ccccc1COc1ccn(-c2ccc(Cl)cc2)n1`, the AC50 in test [1] was 3.35 µM (active).

Regarding `CCCN(CCC)c1c([N+](=O)[O-])cc(S(N)(=O)=O)cc1[N+](=O)[O-]`, the half-maximal activity concentration (AC50) in the test with SERPINA7 (gene 6906) is 5.43 µM (active); with TTR (gene 7276), 9.88 µM (active).
